# In the library only some 5.7% were active in any assay of this set; here they are far more common.
# MPTP block: blocks calcium-induced mitochondrial swelling; isolated mouse mitochondria, Ca2+ swelling absorbance, 30 min; inhibition, % at 10 µM; 360,000 tested, 1.4% active; AID 602449;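 active = inhibition of 50% or more, scaled per plate between neutral and stimulator controls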;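 also: 0% = DMSO wells given calcium and 100% = 1 mM EGTA wells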
# NR3A LBD binder: modulators (binders) of human NR3A ligand-binding domain | NR3A LBD differential scanning fluorimetry, Tm shift; 0% = protein alone, 100% = glycine-bound protein | Tm shift relative to glycine control, % at 25 µM | 340,000 tested, 2.5% active | AID 1259313;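 active = melting temperature shift of at least 10% of the positive control shift, at one fixed dose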
# FAS-TE inh: inhibitors of human fatty acid synthase thioesterase domain; P49327; recombinant FAS-TE, OMFH fluorogenic substrate, fluorescence endpoint; inhibition, % at 15 µM; 360,000 tested, 0.67% active; AID 602261;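 active = compounds whose normalised, plate-corrected inhibition of enzyme fluorescence in the single-dose primary screen is 50% or more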;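 also: 0% = DMSO with enzyme and 100% = substrate without enzyme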
# Myeloid diff 2: myeloid differentiation induction; calls only at 10 µM; ER-HoxA9 myeloid progenitors, lysozyme-GFP differentiation, flow cytometry; 360,000 tested, 1% active; AID 624256;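 active = normalized GFP-positive differentiation at or above the plate's own cutoff, the solvent-only control mean plus 3 SD; inconclusive = no clear call, values can overlap the other calls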;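 also: cells exposed to compound for four days before flow analysis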
# rCAG RNA binder: molecules binding r(CAG) RNA repeats; inhibition, % at 3 µM; r(CAG) RNA repeat, TO-PRO-1 dye displacement fluorescence; 370,000 tested, 1.3% active;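 active = inhibition above the plate cutoff, the mean of all test compounds on that plate plus 3 SD, cut at about 35% in these data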;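 also: 0% = DMSO alone and 100% = 100 µM mitoxantrone as full dye displacement; higher means more dye released from RNA so lower well fluorescence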
# FAS-TE inh conf: FAS thioesterase (human) inhibition, confirmation; recombinant FAS-TE, OMFH fluorogenic substrate, fluorescence; 2,300 tested, 45% active; shares compounds with FAS-TE inh; inhibition, % at 15 µM; AID 624325;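 active = compounds inhibiting the enzyme by at least 50% at 15 µM in any one of the replicates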;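 also: 0% = enzyme with DMSO only and 100% = wells lacking enzyme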
# Active calls of the source: *; i = inactive; ? = inconclusive; . = no result shown.
SMILES,MPTP block,NR3A LBD binder,FAS-TE inh,Myeloid diff 2,rCAG RNA binder,FAS-TE inh conf
CCn1cc(C(=O)NC(C)CCc2ccccc2)c(=O)c2cc(S(=O)(=O)N(C)C)ccc21 (stereo not drawn),-0.7,-4.5,62.8*,i,1.0,27.7
CC1C(=O)Nc2ccc(S(=O)(=O)N3CCN(c4cccc(C(F)(F)F)c4)CC3)cc2NC1=O (stereo not drawn),-0.4,9.7,9.3,i,2.1,.
CN(CC(=O)Nc1ccc(F)cc1)C(=O)COC(=O)c1cc([N+](=O)[O-])ccc1N1CCOCC1,-3.1,0.3,62.5*,i,.,57.7*
CC(C)c1cc(CNC(=O)CC2C(=O)NCCN2CC2CCCCC2)on1 (stereo not drawn),-1.6,2.3,-9.1,i,-6.4,.
CCN(CC)C(=O)C1CCCN(c2ccccc2[N+](=O)[O-])C1 (stereo not drawn),-1.5,-2.7,-4.7,i,-2.2,.
O=C(CC1C[C@H](C(=O)N2CCOCC2)[C@@]2(CCC3CCCC3)c3[nH]c4ccccc4c3CCN2C1=O)NCc1cccc(C(F)(F)F)c1 (stereo partly drawn),-1.2,6.4,60.9*,i,3.9,33.6*
COc1ccc(C(=O)NCC2CCN(C(=O)C(=O)c3cc4ccccc4o3)CC2)cc1,.,.,.,.,5.0,.
Cc1cc(C(=O)OCC(=O)Nc2cccc([N+](=O)[O-])c2)c(C)o1,-2.1,1.9,65.8*,i,1.1,61.8*
N#C/C(=C\c1c(N2CCC(C(N)=O)CC2)nc2ccccn2c1=O)S(=O)(=O)c1ccc(Cl)cc1,5.3,0.2,54.6*,i,1.8,29.8*
CCN(CC)Cc1c(C(=O)N/N=C/c2cccc3ccccc23)nnn1-c1nonc1N,0.5,-3.7,5.3,i,3.5,.
COCCNC(=O)C1(C)CCN(C(=O)C2(c3ccc(Cl)cc3)CCCC2)C1 (stereo not drawn),0.4,.,-9.9,i,0.0,.
CC(=O)Nc1sc2c(c1C(c1ccccn1)N1CCCC1)CCCC2 (stereo not drawn),-2.3,0.1,-0.5,i,-6.8,.
O=C(COC(=O)c1cc([N+](=O)[O-])ccc1N1CCOCC1)c1ccccc1,-1.5,-0.4,62.8*,i,1.0,70.7*
CN(C)c1cccc2c(S(=O)(=O)NCC3CCN(C(=O)C(=O)c4cccs4)CC3)cccc12,.,.,.,.,9.6,.
Cc1cc(Br)ccc1NC(=O)CN(C)C(=O)c1cc([N+](=O)[O-])ccc1N1CCOCC1,-0.4,0.4,63.8*,i,3.2,77.0*
COc1ccc(NC(=O)C2(C)Cc3c(-c4ccc(N(C)C)cc4)ccnc3O2)cn1 (stereo not drawn),0.4,.,8.7,i,3.5,.
COc1ccc(NC(=O)CC2C(=O)N(C)C(=S)N2Cc2cccs2)cc1 (stereo not drawn),0.8,-3.9,50.6*,i,5.3,57.6*
Cc1ccc(S(=O)(=O)NCCCNS(=O)(=O)c2ccccc2)cc1,-0.3,-1.4,-1.2,i,-1.8,.
Cc1ccc2cc(COC(=O)c3cccc([N+](=O)[O-])c3)c(=O)[nH]c2c1,1.7,-2.0,62.9*,i,7.4,27.0
CC(=O)Nc1ccc(NC(=O)Cn2nc([N+](=O)[O-])c(Br)c2C)cc1,1.7,1.9,3.8,i,1.2,.
O=C(NC1CCCCC1)C1CC(=O)N(c2cccc([N+](=O)[O-])c2)C1 (stereo not drawn),-1.1,-1.8,79.7*,i,-1.5,84.1*
CCCSc1cc(NCCOC(=O)CCC)c([N+](=O)[O-])c2nonc12,0.8,-14.7,50.7*,i,2.6,57.5*
Cc1cc(NC(=O)Nc2cccc([N+](=O)[O-])c2)no1,16.4,0.2,6.4,i,11.5,.
O=S(=O)(Nc1ncccn1)c1ccc(Cl)cc1,0.5,2.0,-5.0,i,3.6,.
O=C(CN1CCN(Cc2ccccc2)CC1)Nc1cccc(C(F)(F)F)c1,0.3,2.0,1.1,i,-8.2,.
SMILES,MPTP block,NR3A LBD binder,FAS-TE inh,Myeloid diff 2,rCAG RNA binder,FAS-TE inh conf
Nc1nonc1-n1nnc(C(=O)N/N=C/c2ccncc2)c1CSc1ccc(Cl)cc1,2.3,5.2,3.9,i,-0.1,.
O=C(Nc1ccc(Br)cc1)OC1CC2CC1[C@H]1CCCCN1C2 (stereo partly drawn),.,.,.,.,5.0,.
COCc1cn(-c2ccc3c(c2)[C@]2(CC(=O)N(C)C2c2ccccc2)C(=O)N3CC(C)C)nn1 (stereo partly drawn),.,.,.,.,-3.0,.
COC(=O)[C@@]12CCCCN1[C@H](c1ccc(-c3ccc4c(c3)OCO4)cc1)[C@H]1C(=O)N(C)C(=O)[C@H]12,-0.5,-0.6,79.2*,i,1.7,17.2
Cc1nc2ccc([N+](=O)[O-])cc2c(=O)n1Cc1ccccc1Br,2.6,1.1,71.0*,i,3.4,29.2
CCN1C(=O)[C@H]2[C@@H](c3ccc(C)cc3)N3C(=O)N(c4ccc(C)cc4)C(=O)[C@@]3(Cc3ccc(Cl)cc3)[C@H]2C1=O,3.4,-5.2,59.5*,i,7.1,20.1
COC(=O)/C(C#N)=C/c1ccc(-c2ccc(S(N)(=O)=O)cc2)o1,2.2,-3.5,-3.7,i,12.3,.
CCN(CC)c1cc2nonc2c2nonc12,0.6,3.5,50.8*,i,0.2,44.5*
Cc1ccc(Cn2c(C)nc3ccc([N+](=O)[O-])cc3c2=O)cc1,-0.1,-1.3,75.3*,i,0.8,59.3*
O=C1C=C(c2cccc3c2Oc2ccccc2S3)C[C@@H](c2ccc3c(c2)OCO3)C1,.,.,.,.,7.2,.
Cc1c(Br)c([N+](=O)[O-])nn1CC(=O)Nc1ccc(C(C)C)cc1,13.3,0.7,73.4*,i,12.9,59.0*
CCc1ccc(NS(=O)(=O)c2cc3c(cc2C)n(C)c(=O)c(=O)n3C)cc1,-0.1,1.1,74.1*,i,3.2,82.5*
Cc1nn(Cc2ccc([N+](=O)[O-])cc2)c(=O)n1N(C)c1ncc(C(F)(F)F)cc1Cl,-4.1,1.0,79.0*,i,-9.2,65.2*
CSCCC(NC(=O)c1ccc(Cl)c([N+](=O)[O-])c1)C(=O)N1CCN(C/C=C/c2ccccc2)CC1 (stereo not drawn),-0.1,-8.1,58.0*,i,-0.9,59.3*
NC(N)=NS(=O)(=O)c1ccc(NC(=S)NC(=O)/C=C/c2ccco2)cc1,0.6,-6.5,-11.9,i,17.1,.
Cc1nnsc1C(=O)Nc1ccc(S(=O)(=O)N2CCCCC2)cc1,-0.2,2.8,-4.4,i,3.2,.
O=C(NNC(=O)c1ccc(O)c(Cl)c1)c1cccc(S(=O)(=O)N2CCOCC2)c1,-1.1,0.2,-4.6,i,8.2,.
COC(=O)/C(=C\Nc1ccc(Cl)c2ccccc12)c1ncc(C(F)(F)F)cc1Cl,8.4,-0.1,20.1,i,.,.
COCC(=O)n1nc(-c2ccccc2)nc1NCc1ccccc1,-0.5,1.3,2.1,i,-0.8,.
O=C(NN=Cc1ccccc1O)c1cccc([N+](=O)[O-])c1,-0.4,2.9,61.2*,?,8.4,3.7
COc1ccc([N+](=O)[O-])cc1NC(=O)CSCc1ccccc1,-0.4,-15.8,62.4*,i,0.3,17.1

# Compound activity from PubChem BioAssay.
